Experimental data as given in PubChem BioAssay AID1619 (SRMLSC, 2009).
About 830 (0.38%) of roughly 220,000 compounds were called active.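 Rule for the calls: active = compound inhibiting the enzyme by more than half at any dose during confirmatory dose-response retesting; inconclusive = strong single-dose inhibitors picked by rank but not retested; inactive = the rest.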 The list is a sample of the results. Results with a measured potency or affinity are listed apart.

target: Leucine aminopeptidase (Plasmodium falciparum (isolate 3D7)) (UniProt Q8IL11); experiment: P. falciparum M17LAP inhibitors, primary screen, biochemical, fluorogenic H-Leu-NHMec substrate, 1536-well (AID 1619); conditions: recombinant M17LAP, H-Leu-NHMec fluorogenic kinetic assay; at 30 µM; hits give high values;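 note: plate controls were full reaction with DMSO carrier for no effect and no enzyme background for full effect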
Sequence (Q8IL11 whole entry, looked up): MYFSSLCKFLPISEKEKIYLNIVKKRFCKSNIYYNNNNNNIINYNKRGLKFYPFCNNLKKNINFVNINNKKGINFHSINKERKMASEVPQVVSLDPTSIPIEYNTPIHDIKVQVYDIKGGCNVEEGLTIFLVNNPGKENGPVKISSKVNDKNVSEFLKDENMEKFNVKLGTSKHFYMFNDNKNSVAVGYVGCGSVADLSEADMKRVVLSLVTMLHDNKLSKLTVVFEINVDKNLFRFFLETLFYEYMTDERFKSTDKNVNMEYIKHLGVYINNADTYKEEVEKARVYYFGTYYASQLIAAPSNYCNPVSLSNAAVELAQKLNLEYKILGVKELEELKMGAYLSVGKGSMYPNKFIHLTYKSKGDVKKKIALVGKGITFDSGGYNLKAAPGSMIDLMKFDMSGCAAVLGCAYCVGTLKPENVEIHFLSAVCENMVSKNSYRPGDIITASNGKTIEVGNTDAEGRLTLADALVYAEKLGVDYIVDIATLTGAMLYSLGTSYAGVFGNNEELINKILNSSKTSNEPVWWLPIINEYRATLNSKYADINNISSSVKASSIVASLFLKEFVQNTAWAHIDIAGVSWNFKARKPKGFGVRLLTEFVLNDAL

inhibition, inactive:
CCCCC(CC)CNC(=O)/C=C/c1ccc(F)cc1 (stereo unspecified) 9.03%, COc1ccc(S(=O)(=O)Nc2ccc3c(c2)OCCO3)cc1Cl -0.34%, Cc1cc(SCC2=NNC(=O)C2)c(Cl)cc1Cl 3.5%, O=C1CC(CSc2ccc(Cl)cc2)=NN1 7.98%, O=C(O)COc1ccc(Cl)cc1CO 20%, CCOC(=O)C1=C(C)N(C)C(C)=C(C(=O)OCC)C1c1ccc(C(=O)OC)cc1 3.78%, CC(C)NC(=O)NC(=O)COc1c(F)c(F)cc(F)c1F -8.9%, CCc1ccc(NC(=S)Nc2ccc3cn[nH]c3c2)cc1 11.2%, CCNC(=S)Nc1ccc2cn[nH]c2c1 14.6%, CC(c1ccon1)N(C)Cc1cn(C)nc1-c1cccc(Cl)c1 (stereo unspecified) -1.33%, CN(C)c1ccc(/C=C2\CCC/C(=C\c3ccccc3)C2=O)cc1 5.08%, O=C1/C(=C/c2ccncc2)CCC/C1=C\c1ccncc1 -3.28%, COc1ccc(CC(=O)Nc2cc(S(=O)(=O)N3CCOCC3)ccc2N2CCOCC2)cc1 2.63%, COc1ccc(NC(=O)Nc2ccc(CC(=O)O)cc2)cc1 2.73%, O=C(Nc1cccc(Cl)c1)Nc1cccc(C(=O)O)c1 -7.66%, O=C(Nc1cccc([N+](=O)[O-])c1)Nc1cccc([N+](=O)[O-])c1 -0.88%, O=C(Nc1ccccc1)Nc1cccc(Cl)c1 15.7%, O=C(Nc1cccc(Cl)c1)Nc1cccc(Cl)c1 1.69%, O=C(Nc1ccc(OC(F)(F)F)cc1)Nc1cccc([N+](=O)[O-])c1 2.58%, CC(=O)Nc1ccc(CC(=O)O)cc1 -5.89%, COC(=O)c1cccc(NC(=O)Nc2ccc(Cl)cc2)c1 2.56%, O=C(COc1ccc(S(=O)(=O)N2CCCCC2)cc1)NC1CCCCC1 0.02%, O=C(NC(Cc1ccccc1)C(=O)O)/C(=C\c1ccccc1F)NC(=O)c1ccccc1 (stereo unspecified) 32.3%, O=C(NCc1ccco1)c1ccc(F)c(S(=O)(=O)N2CCCCC2)c1 8.34%, C#CCOc1nc(OCC#C)nc(OCC#C)n1 -14.6%, CC(C)(C)[C@@H]1C=C(C(=O)N2CCOCC2)O[C@H](OCc2ccc(CO)cc2)C1 0.65%, COc1ccccc1CNC(=O)COC(=O)Cc1c(F)cccc1Cl -4.41%, CC(C)C(=O)Nc1ccc(NC(=S)NC(=O)c2cc3ccccc3o2)cc1 -4.08%, COc1ccc(OC)c(NC(=S)N(CCc2c(C)[nH]c3ccc(C)cc23)Cc2cccs2)c1 3.79%, Cc1csc(NC(=O)c2cc(=O)[nH]c3ccc(S(=O)(=O)N4CCOCC4)cc23)n1 -22.8%, O=C(CSc1nc2ccccc2o1)N/N=C/c1ccccc1 17.4%, COc1ccc(/C=N/NC(=O)CSCC(=O)Nc2ccccc2)cc1 -7.59%, CSc1nc(C)cc(SCC(=O)N/N=C/c2ccccc2)n1 -5.92%, COc1ccc(/C=N/NC(=O)CC(=O)N/N=C/c2ccc(OC)cc2)cc1 14.7%, Cc1cc(C(=O)Nc2ccccc2N2CCOCC2)ccc1[N+](=O)[O-] 8.21%, O=C(c1ccc(CN2CCOCC2)cc1)N1CCN(c2ccccc2)CC1 3.18%, Cc1ccc(C)c(NC(=O)c2ccc(S(=O)(=O)C(F)F)cc2)c1 -0.05%, COc1ccccc1N1CCN(C(=O)c2cc(C(C)(C)C)oc2C)CC1 13.9%, O=C1OCCC1Sc1nc2ccccc2c(=O)n1-c1ccc(F)cc1 (stereo unspecified) -2.24%, CCC1=Nc2cc(C(=O)O)ccc2Sc2ccc(Cl)cc21 7.99%, Cc1ccc(C(=O)NC(Cc2c[nH]c3ccccc23)C(=O)O)cc1 (stereo unspecified) 17.6%, CCOc1ccccc1Nc1nnc(SCC(=O)Nc2cc(C)on2)s1 -0.81%, CCOc1ccccc1Nc1nnc(SCC(=O)Nc2ccc3[nH]c(=O)[nH]c3c2)s1 -4.13%, Cc1ccc(C)c(OCC(=O)NC(Cc2c[nH]c3ccccc23)C(=O)O)c1 (stereo unspecified) -8.94%, CC(C)C(=O)Nc1nc2c(c(=O)[nH]1)CCCC2 3.8%, CCc1n[n+](CC(=O)c2ccccc2)c(N)s1 -0.05%, COc1ccc(-c2[nH]ncc2/C=C(/C#N)C(=O)NC2CCCCC2)cc1 0.03%, COc1ccc(-c2[nH]ncc2/C=C(/C#N)C(=O)NC2CCCCCC2)cc1 -2.26%, O=C(c1cc(-c2ccccc2)on1)N1CCN(Cc2ccc3c(c2)OCO3)CC1 -6.81%, CCc1ccccc1NC(=O)CSc1ccsc1[N+](=O)[O-] 6.13%, Cc1ccccc1NC(=O)CSc1ccsc1[N+](=O)[O-] 8.37%, Cc1cccc(C(=O)N2CCCCCC2)c1[N+](=O)[O-] -0.16%, CCN1CCN(CC(O)COCc2ccccc2)CC1 (stereo unspecified) 8.64%, CCCN(C(=O)/C=C/c1ccco1)c1c(N)n(Cc2ccccc2)c(=O)[nH]c1=O 12.1%, Cc1nn(C(C)C(=O)NC2C(=O)N3C(C(=O)O)=C(CSc4nnnn4C)CSC23)cc1Cl (stereo unspecified) 48.7%, Cn1nnnc1SCC1=C(C(=O)O)N2C(=O)C(NC(=O)C3CC3c3ccccc3)C2SC1 (stereo unspecified) 20.4%, COc1ccc(Cn2cnc3c([N+](=O)[O-])c(C)c(C)cc32)cc1 16.7%, O=C(Cc1csc(N2CCOCC2)n1)N/N=C/c1ccc(F)cc1 45.5%, COc1ccccc1NC(=O)Nc1cc(C(C)C)ccc1C 3.16%, CCOc1cc(/C=C2\C(=O)N(CCc3ccc(OC)c(OC)c3)C(C)=C2C(=O)OC)ccc1O 7.43%, COc1cc(/C=C2/NC(=O)N(Cc3ccccc3F)C2=O)ccc1O -1.31%, COc1ccc(C(=O)Nc2ccc(Cl)cc2C(=O)NCCN2CCOCC2)cc1 5.43%, Cc1ccc(S(=O)(=O)NNC(=O)CC#N)cc1 5.13%, COc1cc(/C=C2\SC(=N)N(c3ccc4c(c3)OCO4)C2=O)cc(OC)c1O 1.69%, COc1ccccc1N1C(=N)S/C(=C\c2ccc(-c3ccccc3C(=O)O)o2)C1=O 61.1%, N=C1S/C(=C\c2ccco2)C(=O)N1c1ccc2c(c1)OCO2 6.49%, Cc1cccc(NC(=O)CN2C(=O)S/C(=C\c3ccc(-c4cccc(C(=O)O)c4C)o3)C2=O)c1 4.08%, O=C(COC(=O)Cc1ccc(Br)cc1)NCC1CCCCC1 1.79%, CCOC(=O)N1CCN(C(=O)CSc2ccc(-c3cccnc3)nn2)CC1 -5.54%, Oc1ccc(-c2nc3ccccc3s2)c(O)c1 -4.82%, Cc1c(O)ccc(-c2n[nH]c(C(=O)O)c2-c2nc3ccccc3s2)c1O -2.67%, Cc1nc2ccccn2c1C(=O)CSc1ccccc1 24.3%, CCOC(=O)Cc1n[nH]c(=O)c2ccccc12 1.58%, O=C(NCc1ccccn1)c1cc(-c2ccccc2)on1 8.29%, CCOC(=O)CSc1nnc(-c2ccoc2C)n1-c1ccc(C)cc1 14.1%, CCOC(=O)CSc1nnc(-c2ccco2)n1-c1ccccc1 11.8%, COC(=O)CSc1nnc(-c2ccco2)n1-c1ccc(C)cc1 13.9%, CC(C)OC(=O)CSc1nnc(-c2ccco2)n1N 6.79%, Cc1ccc(OCCn2c(=O)oc3ccc(C)cc32)cc1 13.7%, Cn1c(SCC(N)=O)nnc1C1CCN(C(=O)NC2CCCCC2)CC1 -3.93%, COc1ccc(OC)c(NC(=O)C2CCCCC2C(=O)O)c1 (stereo unspecified) 40.9%, COc1ccc(C)cc1NC(=O)C1CCCCC1C(=O)O (stereo unspecified) 52.8%, COc1ccc(C(C)(C)C)cc1NC(=O)C1C2C=CC(C2)C1C(=O)O (stereo unspecified) 7.82%, COc1ccc(OC)c(NC(=O)C2CC(C)=C(C)CC2C(=O)O)c1 (stereo unspecified) 34.4%, COc1ccc2cc(C(c3nnnn3CCc3ccccc3)N3CCCC(C)C3)c(=O)[nH]c2c1 (stereo unspecified) 10.6%, CCCCNS(=O)(=O)c1ccc(S(=O)(=O)N2CCC3(CC2)OCCO3)cc1 -5.01%, COC(=O)C1=C(NC(=O)COc2ccc(Cl)cc2Cl)CCS1 49.6%, CC(C)(C)S(=O)(=O)/C(C#N)=N/Nc1ccc(S(C)(=O)=O)cc1 43.2%, CC(C)(C)S(=O)(=O)/C(C#N)=N/Nc1ccc(S(N)(=O)=O)cc1 16.4%, CC(C)(C)S(=O)(=O)/C(C#N)=N/Nc1ccc(C#N)cc1 19.9%, COc1ccc(N/N=C(/C#N)S(=O)(=O)C(C)(C)C)cc1 5.23%, CC(C)(C)S(=O)(=O)/C(C#N)=N/Nc1ccc(Cl)cc1 12.6%, CC(C)(C)c1ccc(N/N=C(\C#N)S(=O)(=O)C(C)(C)C)cc1 23.4%, Cn1c(SCc2ccc(Cl)cc2)nc(C(F)(F)F)cc1=O -4.09%, CCN(CC)C(=O)C(=O)c1cn(CC(=O)NCC2CCCO2)c2ccccc12 (stereo unspecified) -6.14%, Cc1cccc(NC(=O)c2nc[nH]c2C(=O)NCC(=O)OC(C)(C)C)c1 -3.35%
